# Only a selection was taken, and hits are over-represented in it overall.
# IL-1B inflam inh – inhibitors of inflammasome signaling (IL-1 beta secretion); THP-1 LPS/ATP IL-1B secretion, AlphaLISA, 16 h; stronger effect = lower value; activity change, % at 57.5 µM; hit rate 4.7% among 360,000; AID 743279; in the data active means activity change below about -50%; inconclusive means mostly about -30% to -49%
#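 Secreted IL-1B measured by AlphaLISA bead assay after 16 h compound exposure of THP-1 cells; compounds (final up to 57.5 uM) added 1 h before LPS (250 ng/mL) and ATP (1.25 mM) stimulation; lower signal means less secretion.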
# HT1080 IDH1KD tx – kills HT-1080 cells with IDH1 knockdown; hit rate 2% among 360,000; HT-1080 IDH1 knockdown viability, ATP luminescence, 48 h; Potency, µM (doses to about 46.1 µM), actives largely listed as cytotoxic
#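 IDH1KD HT-1080 cells, 750/well, RPMI + 5% FBS; compound pinned after 2 h settling; 48 h, 37 °C; CellTiter-Glo luminescence; % activity normalised to DMSO and no-cell wells; curves fitted, classed by r2 and efficacy.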
# DT40 TDP1 CPT – growth inhibition of DT40 Tdp1-/-;hTDP1 cells with camptothecin (screen for TDP1 inhibitors); chicken DT40 Tdp1-/-;hTDP1 cells + 20 nM CPT, ATP luminescence, 48 h; Potency, µM (doses to about 46.2 µM), most hits filed as inhibitors; hit rate 12% among 420,000; AID 686979; further: nearly all actives have a fitted effect of over 55% in size
#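 Chicken DT40 Tdp1-/- cells stably complemented with human TDP1 were seeded at 400 cells/well in medium containing 20 nM camptothecin, exposed to pin-transferred compounds, and grown at 37 °C for at least 48 hr. Viability was read as ATP luminescence.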
# 12-LOX inh – inhibitors of human 12S-lipoxygenase ALOX12 | P18054 | purified 12hLO, xylenol orange hydroperoxide absorbance | Potency, µM (titrated, usually from 108 µM), hits mostly inhibitors | AID 1671190 | hit rate 1.1% among 580,000
# Target sequence (P18054 whole entry, looked up): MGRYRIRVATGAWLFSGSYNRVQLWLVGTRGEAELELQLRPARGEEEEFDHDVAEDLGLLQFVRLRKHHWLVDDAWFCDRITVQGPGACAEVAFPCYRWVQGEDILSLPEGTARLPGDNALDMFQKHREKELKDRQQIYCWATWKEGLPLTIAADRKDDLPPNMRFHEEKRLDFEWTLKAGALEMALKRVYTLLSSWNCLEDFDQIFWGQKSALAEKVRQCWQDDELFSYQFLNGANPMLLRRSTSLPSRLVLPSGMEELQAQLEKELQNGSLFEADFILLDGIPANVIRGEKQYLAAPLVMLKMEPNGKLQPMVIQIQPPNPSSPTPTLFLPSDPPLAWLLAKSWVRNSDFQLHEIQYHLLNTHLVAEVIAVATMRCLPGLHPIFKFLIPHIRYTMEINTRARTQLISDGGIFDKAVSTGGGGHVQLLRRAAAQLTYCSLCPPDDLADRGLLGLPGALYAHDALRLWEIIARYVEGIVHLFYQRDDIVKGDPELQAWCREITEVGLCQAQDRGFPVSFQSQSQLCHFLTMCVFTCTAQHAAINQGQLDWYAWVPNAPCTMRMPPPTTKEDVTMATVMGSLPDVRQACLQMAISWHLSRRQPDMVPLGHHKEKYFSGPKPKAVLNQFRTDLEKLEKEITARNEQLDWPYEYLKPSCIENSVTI
#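 Purified human 12hLO at 150 nM in 25 mM Hepes, 0.01% Triton X-100, pH 7.0, preincubated 15 min at room temperature with compound. Reaction started with 40 uM arachidonic acid, 30 min at room temperature. Hydroperoxide measured by Fe-xylenol orange, 573/405 nm absorbance ratio.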
# TDP1 cell noCPT – qHTS for Inhibitors of human tyrosyl-DNA phosphodiesterase 1 (TDP1): qHTS in cells in absence of CPT; hit rate 15% among 420,000; Potency, µM (titrated, usually from 46.2 µM), actives largely listed as inhibitors; DT40 Tdp1-/- hTDP1 cells, no CPT, ATP luminescence, 48 h; further: nearly all actives have a fitted effect of over 55% in size
#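 Chicken DT40 Tdp1-/- cells stably complemented with human TDP1 were seeded at 400 cells/well with DMSO in place of 20 nM camptothecin. After compound pinning, cells grew at least 48 hr at 37 °C; viability read by CellTiter-Glo luminescence.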
# HT1080NT lethal – kills 2HG-producing HT-1080-NT fibrosarcoma cells | Potency, µM (titrated, usually from 46.1 µM), most hits filed as cytotoxic | HT-1080-NT fibrosarcoma viability, CellTiter-Glo ATP luminescence, 48 h | hit rate 1.6% among 360,000;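 further: NT is the 2HG producing partner of a matched IDH1 knockdown line; nearly all actives have a fitted effect of over 55% in size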
#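 Viability of the 2HG-overproducing fibrosarcoma line after 48 hours of compound exposure at 37 degrees C was determined by luminescence with CellTiter-Glo, and concentration-effect curves were then fitted and categorized.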
# Hits are given with their value; 0 = inactive; ? = inconclusive; - = no result given; [ ] = remark or other dose. Unless noted, the call rests on the fitted dose curve; in most records, active means well fitted curve in the direction sought with a large enough effect; inconclusive means small, poorly fitted or top-dose-only effect, or another doubt; inactive means no such curve, though single readings can be large; an effect the other way counts as inactive or inconclusive.
SMILES,IL-1B inflam inh,HT1080 IDH1KD tx,DT40 TDP1 CPT,12-LOX inh,TDP1 cell noCPT,HT1080NT lethal
CNC(=O)c1ccc(NC(=O)Cc2ccc(S(=O)(=O)N3CCOCC3)s2)cc1,0,0,0,0,0,0
O=C(CSc1cccc[n+]1[O-])Nc1cc2c(cc1Cl)C(=O)c1ccccc1C2=O,0,0,20.6µM,?,?,0
COc1ccc(-c2nc(Cn3c(SCc4ccc(C)cc4)nc4cccnc43)c(C)o2)cc1OC,-,-,5.17µM,0,?,-
CC(=O)c1c(C)oc2ccc(N(C(=O)c3ccncc3)S(=O)(=O)c3ccccc3)cc12,0,0,0,0,?,0
CN(CC(=O)Nc1ccc(F)cc1)C(=O)c1ccc(-c2ccc(F)cc2)o1,0,0,?,0,21µM,0
CN(C)CCCN1c2ccc([N+](=O)[O-])cc2CCc2cc([N+](=O)[O-])ccc21,-,-,-,32µM,-,-
Fc1ccc(N2CCN(c3ncnc4c3nnn4Cc3ccccc3Cl)CC2)cc1,0,0,?,0,15µM,0
CCCCN1C(C(C)=O)=C(OC(=O)c2ccc(C)cc2)c2ccccc2S1(=O)=O,-,-,-,0,-,-
COC(=O)c1ccc(NC(=S)NCCc2ccc(OC)cc2)cc1,0,0,?,0,3.66µM,0
COC(=O)N(C)CC(=O)NC1CCCCC1C (stereo not drawn),-,-,-,0,-,-
O=S(Cc1ccc(Cl)cc1)Cc1ccccc1F (stereo not drawn),-,-,-,0,-,-
COC(=O)c1ccc(C(=O)OC)c(NC(=O)c2c(-c3ccccc3)c(-c3ccccc3)nn(C)c2=O)c1,-,-,?,0,14.6µM,-
C[C@H](CO)N1C[C@H](C)[C@@H](CN(C)S(=O)(=O)c2ccccc2)Oc2c(NC(=O)Nc3ccccc3)cccc2C1=O,0,0,0,0,0,0
COc1cccc(CN2CCNc3cc(-c4ccccc4)ncc3C2)c1,-,-,-,0,-,-
Cc1ccc(N=Cc2nc(-c3ccco3)oc2O)cc1,-,0[9.24 µM],0,?,?,0
Cc1[nH]n(-c2ccccc2)c(=O)c1/C=N/O,0,?,0,0,0,?
CN(C)c1ccc(CNC(=O)Cn2c(-c3cccs3)cc3cc(Cl)ccc32)cc1,-,-,?,0,?,-
COc1ccc(-c2cc(C)no2)cc1S(=O)(=O)N1CCN(c2ccccn2)CC1,-77,0,?,0,21µM,0
CSc1ccccc1CN1CCC2(CC1)C(C(=O)O)CC(=O)N2C (stereo not drawn),-,-,-,0,-,-
Cc1nc(SCc2nc3ccccc3[nH]2)c2oc3ccccc3c2n1,0,?,21µM,0,?,0
O=C(O)c1cc(-c2ccc(/C=N/N3C(=O)C4C5C=CC(C6CC56)C4C3=O)o2)ccc1Cl (stereo not drawn),0,0,0,0,0,0
CCOCc1c(C(=O)Nc2ccc(OC)nc2)oc2ccccc12,0,0,0,0,18µM,0
CNC(=O)N(O)C1N(/N=C/c2ccccc2F)C(=S)SC1(C)C (stereo not drawn),0,0,0,0,0,0
CCN(C(=O)COC(=O)Cc1n[nH]c(=O)c2ccccc12)c1ccc(F)cc1,-,-,-,0,-,-
OCCCN1CCN(CCOc2ccccc2-c2ccccc2)CC1,0,0,0,0,?,0
SMILES,IL-1B inflam inh,HT1080 IDH1KD tx,DT40 TDP1 CPT,12-LOX inh,TDP1 cell noCPT,HT1080NT lethal
O=C(c1cc2cc(Cl)ccc2[nH]1)N1CCN(C(=O)c2ccco2)CC1,0,0,?,45µM,?,0
CCOc1cc(/C=C2/NC(=O)NC2=O)ccc1OCc1ccc(Cl)cc1,-,-,-,0,-,-
O=C(Cc1ccc(Br)cc1)N(Cc1nnc(-c2ccccc2Cl)o1)C1CC1,-,-,-,0,-,-
Cc1ccc(NC(=O)Nc2nnc(-c3ccccc3)s2)cc1C,-,-,-,0,-,-
CC(=O)NCCNc1nc2c(-c3ccc(C)cc3)nnn2c2ccccc12,-,-,0,0,0,-
Nc1cc(=O)[nH]c(SCc2cccc(Br)c2)n1,-,-,-,0,-,-
Cc1ccc2c(c1)cc(CN(Cc1cccs1)C(=O)c1ccco1)c1nnnn12,0,0,?,0,16µM,0
Cc1cc(Cl)ccc1OC(C)C(=O)Nc1ccc([N+](=O)[O-])cn1 (stereo not drawn),-69,0,?,0,?,0
COc1ccc(CN(C)C(=O)Cc2ccc(S(=O)(=O)N3CCOCC3)s2)cc1OC,0,0,0,0,?,0
COc1cc(C(=O)Oc2ccccc2/C=N/NC(=O)c2ccc(C)c(Cl)c2)cc(OC)c1OC,0,?,1.2µM,0,0.92µM,?
COc1ccccc1CNC(=O)c1csc(Cc2ccc(Cl)cc2)n1,0,0,?,0,?,0
Cc1ccc(-c2cc(C(=O)OC(C)C(=O)NC(=O)NC3CCCC3)c3ccccc3n2)o1 (stereo not drawn),-,-,-,4µM,-,-
O=C(NCCN1CCN(C(=O)c2cccc(Br)c2)CC1)C(=O)Nc1ccc(Br)cc1,0,0,13µM,0,25.9µM,0
Cc1ccc(C(=O)Nc2ccc3ncccc3c2)cc1,?,0,0,0,?,0
O=C(NCCc1cnccn1)c1cccc(S(=O)(=O)NC2CCOC2)c1 (stereo not drawn),-,-,-,0,-,-
Cc1ccc(NC(=O)c2cc(C)nc3ccccc23)cc1,0,0,0,0,0,0
COCCCNc1nc2c(c(=O)n(C)c(=O)n2C)n1Cc1cccc(OC)c1,0,0,18.4µM,0,10.3µM,0
Cc1nnc(NC(=O)c2ccc(-c3ccc(Cl)cc3)o2)s1,0,0,0,?,0,0
O=C(Nc1ccc(-n2cnnn2)cc1)C1CCCN1C(=O)Nc1ccc(Br)cc1 (stereo not drawn),-58,0,0,0,?,0
Cc1ccc2cc3cc(C(=O)N4CC(C)CC(C)C4)oc3nc2c1 (stereo not drawn),-53,0,?,0,23µM,0
COc1ccc(-c2c(C#N)c(N)nc3sc(C(=O)c4ccccc4)c(N)c23)cc1,0,0,?,0,23µM,0
Fc1ccc(OC2CN(Cc3cccc4ccccc34)C2)c(F)c1,-,-,-,0[6.33 µM],-,-
Cc1ccc(CCNC(=O)c2cc3c(=O)n(C)c4ccccc4c3n2C)cc1,-,-,?,0,?,-
COC(CNC(=O)c1ccc(COc2cccc3c2OC(C)(C)C3)cc1)OC,-,-,-,0,-,-
COc1ccc(/C=C/C(=O)c2cc(O)ccc2O)cc1,-,-,16µM,-,16µM,-
Cn1c(=O)c2cc(NC(=O)CC(C)(C)C)ccc2n1-c1ccccc1F,0,0,?,0,23.1µM,?
CCOC(=O)C(CC)/C(C)=N\NC(=O)c1ccccc1O (stereo not drawn),0,16µM,16µM,0,23µM,?
Cn1cccc1/C=N/NC(=O)CNc1ccc2ccccc2c1,-,0,0,0,0,0
